Screening results as filed in PubChem BioAssay.
Mcl1-Noxa inh: Mcl-1/Noxa binding inhibitors, primary screen, biochemical, TR-FRET, 1536-well; Induced myeloid leukemia cell differentiation protein Mcl-1 (Homo sapiens), Q07820; TR-FRET Mcl-1/Noxa peptide binding, 2 h; inhibition, % at 21.7 µM; hit rate 1.5% among 220,000; AID 1022, 2008;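 active = compounds that cut the protein-peptide binding signal by more than 50% relative to plate controls in a single-dose test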;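 note: His-tagged Mcl-1 with rhodamine Noxa BH3 peptide and terbium anti-His antibody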
Target sequence (Q07820 whole entry, looked up): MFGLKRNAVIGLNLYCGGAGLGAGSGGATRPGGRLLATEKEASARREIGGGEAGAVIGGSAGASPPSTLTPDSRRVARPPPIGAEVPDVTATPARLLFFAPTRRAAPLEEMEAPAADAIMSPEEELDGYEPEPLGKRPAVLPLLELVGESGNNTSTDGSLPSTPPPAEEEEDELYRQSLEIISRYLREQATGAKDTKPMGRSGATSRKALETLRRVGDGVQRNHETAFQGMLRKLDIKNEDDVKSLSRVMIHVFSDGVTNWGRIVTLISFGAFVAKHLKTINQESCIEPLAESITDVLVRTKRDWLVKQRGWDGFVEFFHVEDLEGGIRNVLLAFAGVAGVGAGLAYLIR
Mcl1 Bid PPI: Mcl-1/Bid binding inhibitors, primary screen, biochemical, TR-FRET, 1536-well. TR-FRET Mcl-1/Bid-Dy647 peptide binding. Induced myeloid leukemia cell differentiation protein Mcl-1 (Homo sapiens), Q07820. hit rate 0.97% among 220,000. inhibition, % at 21.7 µM;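 active = compounds that cut the binding signal by more than half at the single screening dose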;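 note: His-tagged Mcl-1 with europium anti-His antibody binding Bid BH3 peptide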
GLD-1 RNA inh: GLD-1/TGE RNA complex disruptors, primary screen, biochemical, fluorescence polarization. Female germline-specific tumor suppressor gld-1 (Caenorhabditis elegans), Q17339. hit rate 0.44% among 320,000. purified GLD-1 + fluorescein TGE RNA. inhibition, % at 5.96 µM. AID 2280, 2010;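 active = percent inhibition above a per-plate cutoff, the plate mean of test compounds plus 3 SD, cut at about 30% in these data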
MCL1 BIM primary: inhibitors of MCL1 binding to BIM-BH3, primary screen, biochemical, fluorescence polarization. AID 2057, 2009. Induced myeloid leukemia cell differentiation protein Mcl-1 (Homo sapiens), Q07820. GST-MCL1 / FITC-Bim-BH3 fluorescence polarization. inhibition, % at 10.9 µM. hit rate 0.68% among 320,000;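 active = inhibition above the mean inhibition of all tested compounds plus 3 SD, set per campaign, cut at about 40% in these data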;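 note: higher means more loss of mP so more displacement of Bim peptide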
Bcl-xL primary: inhibitors of human Bcl-xL, primary screen, biochemical, fluorescence polarization, HTS; Bcl-2-like protein 1 (Homo sapiens), Q07817; hit rate 0.7% among 320,000; GST-Bcl-xL / FITC-Bim BH3 peptide fluorescence polarization; inhibition, % at 10.9 µM;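 active = inhibition above the mean of all tested compounds plus 3 SD, cutoff set per campaign, cut at about 30% in these data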;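 note: inhibitors lower millipolarization by displacing the labeled peptide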
Target sequence (Q07817 whole entry, looked up): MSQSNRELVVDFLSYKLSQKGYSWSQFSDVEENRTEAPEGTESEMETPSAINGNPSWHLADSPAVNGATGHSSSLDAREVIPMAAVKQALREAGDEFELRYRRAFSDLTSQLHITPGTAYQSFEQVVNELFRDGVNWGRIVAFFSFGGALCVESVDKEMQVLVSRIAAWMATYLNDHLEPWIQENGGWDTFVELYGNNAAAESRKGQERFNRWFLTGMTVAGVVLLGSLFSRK
Mcl-1 Bim block: inhibitors of Bim peptide binding to Mcl-1, primary screen, biochemical, bead-based flow cytometry, multiplex; Induced myeloid leukemia cell differentiation protein Mcl-1 (Homo sapiens), Q07820; Bim peptide-Mcl-1 binding; inhibition, % at 10 µM; hit rate 0.1% among 190,000; in the data active = inhibition above about 40%
BCLXL inh confirm: Bcl-xL inhibitors blocking Bim BH3 binding, confirmation, counter-screen for MCL1 inhibitor project, biochemical, fluorescence polarization; shares compounds with MCL1 BIM primary; GST-Bcl-xL / FITC-Bim BH3 peptide FP binding; inhibition, % at 10.9 µM; hit rate 54% among 1,700; AID 2166, 2009;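 active = inhibition above a cutoff equal to the mean inhibition of all tested compounds plus 3 SD, cut at about 30% in these data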
MCL1 inh confirm: inhibitors of MCL1 binding to BIM-BH3, confirmation, biochemical, fluorescence polarization, triplicate. hit rate 61% among 1,700. inhibition, % at 10.9 µM. GST-MCL1 / FITC-Bim-BH3 fluorescence polarization. AID 2168, 2009. shares compounds with MCL1 BIM primary;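 active = inhibition above the average of all tested compounds plus 3 SD, cut at about 40% in these data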
Numbers stand for hits; – = inactive; · = no result shown; + = active, no number. A selection: hits, their analogues and other compounds. The true share with any hit is near 2.3%.

SMILES	Mcl1-Noxa inh	Mcl1 Bid PPI	GLD-1 RNA inh	MCL1 BIM primary	Bcl-xL primary	Mcl-1 Bim block	BCLXL inh confirm	MCL1 inh confirm
COc1cccc(C(=O)N(c2ccc(OC)cc2OC)C2C=CS(=O)(=O)C2)c1 (stereo unspecified)	–	–	–	54	61	–	–	–
CCN1/C(=C/C=C/c2sc3ccccc3[n+]2CC)Sc2ccccc21	·	·	–	+	+	·	+	+
COc1ccc(C(=O)NC(=S)Nc2ccc(N3CCCC3)cc2)cc1	–	–	–	–	–	–	·	·
COc1ccc(N2C3=C(CC4=C2CCCC4=O)C(=O)CCC3)cc1	–	–	–	77	75	–	32	–
COC(=O)CN(c1ccccc1)S(=O)(=O)c1ccc(F)cc1	–	–	–	+	–	–	–	–
Cc1ccc(S(=O)(=O)c2nc(-c3ccccc3)oc2N2CCCC2)cc1	·	·	–	–	–	·	·	·
CCCOP(=O)(c1ccc(N(C)C)cc1)C(Nc1ccccc1)c1ccc(C)cc1 (stereo unspecified)	–	–	–	44	–	·	–	–
CC(Oc1cc2oc(=O)c3c(c2cc1Cl)CCC3)C(=O)NCCN1CCOCC1 (stereo unspecified)	·	·	–	–	–	·	·	·
O=C(NC1CCCC1)c1cc(-c2ccc(Cl)cc2)on1	·	·	–	–	–	·	·	·
COc1cccc(C2=CC(c3ccc(C)cc3)n3ncnc3N2)c1 (stereo unspecified)	–	–	57	60	55	–	–	42
O=C(Nc1cccc(S(=O)(=O)NC2=NCCC2)c1)c1cc(-c2ccco2)nc2ccccc12	99	–	–	94	–	·	–	74
c1ccc(-c2cn3nc4c(nc3n2)CCCC4)cc1	–	–	91	130	112	–	78	97
Cc1ccc2c(c1)Sc1c(ccc3ccccc13)N2	–	–	–	71	67	·	80	104
O=C(NC1CCCCC1)C(c1ccncc1)N(C(=O)c1csnn1)c1ccccc1 (stereo unspecified)	·	·	–	–	–	·	·	·
Cc1ccc(F)c(C2C3C=CCC(c4cccc(-c5ccc(N(C)C)cc5)c4)C3C(=O)N2Cc2ccccc2)c1 (stereo unspecified)	–	–	–	–	–	·	·	·
COc1ccccc1C(=O)N/C(=C\c1cn(C)c2ccccc12)C(=O)NCCCN1CCOCC1	·	·	–	–	–	·	·	·
COC(=O)C(Nc1nccs1)(OC)C(F)(F)F (stereo unspecified)	–	–	–	68	61	–	71	106
CCN(CC)C(=O)COc1ccc2c(-c3ccccc3)cc(=O)oc2c1	·	·	–	+	–	·	–	–
CCOC(=O)C1CCCN(C(=O)C2CCN(S(=O)(=O)c3c(C)noc3/C=C/c3ccccc3F)CC2)C1 (stereo unspecified)	·	·	–	–	–	·	·	·
COc1cccc(-n2c(C)c3c(OC)cccc(=O)c3c2C)c1	–	–	–	41	–	–	–	–
CCN(CC)S(=O)(=O)c1cccc(C(=O)N/N=C2\CCCC(=O)C2)c1	–	–	114	56	41	·	–	–
CCN(c1ccccc1)S(=O)(=O)c1ccc(OC)c(NC(=O)c2ccc(=O)[nH]c2)c1	·	·	–	·	·	·	·	·
O=C1CCNc2cc3ccccc3cc21	60	–	57	131	112	–	114	144
O=C(O)c1ccc2c(c1)C1C=CCC1C(c1cc3c(cc1Br)OCO3)N2 (stereo unspecified)	–	–	–	–	–	–	·	·
CCOC(=O)N/N=C\c1ccc([N+](=O)[O-])o1	–	–	–	64	–	–	–	–
SMILES	Mcl1-Noxa inh	Mcl1 Bid PPI	GLD-1 RNA inh	MCL1 BIM primary	Bcl-xL primary	Mcl-1 Bim block	BCLXL inh confirm	MCL1 inh confirm
CCN=c1scc(-c2ccco2)n1/N=C/c1ccc(O)cc1	–	–	–	–	–	–	·	·
Cc1ccccc1N=Cc1cccc(O)c1O	–	–	–	65.1	36.2	–	37.4	56.1
O=C(OCC(=O)N1CCCCCC1)c1cccc(Cl)c1	·	·	–	–	–	·	·	·
Cc1nc(Cl)c2c(n1)NC1=C(O2)C(=O)CCC1	–	–	168	198	165	–	146	175
Cc1ccc(-n2[nH]c(C)c(C=Nc3ccc4[nH]c(=O)[nH]c4c3)c2=O)cc1C	–	–	–	117	60	–	103	130
O=S(=O)(NCc1ccco1)c1cccc2cccnc12	–	–	–	154	–	–	–	–
CCOC(=O)/C(C#N)=C1/C(=O)N(Cc2ccccc2)c2ccccc21	–	–	·	·	·	–	·	·
O=C(CNC(=O)/C=C/c1ccco1)N=Nc1c(O)[nH]c2ccccc12	·	·	–	42	–	·	–	57
COc1ccc(CCNc2ccc(N3C(=O)CC(C)C3=O)cc2[N+](=O)[O-])cc1OC (stereo unspecified)	–	–	–	–	–	–	·	·
CN1CCc2cc3c(c4c2[C@H]1[C@H](O)c1ccccc1-4)OCO3	–	–	48	124	111	–	61	80
CC[C@@]1(O)C(=O)OCc2c1cc1n(c2=O)Cc2cc3c(CN(C)C)c(O)ccc3nc2-1	·	·	+	+	+	·	+	+
COc1cccc(C(C)NC(=O)c2ccncc2)c1 (stereo unspecified)	·	·	–	–	–	·	·	·
Cn1c(CNc2ccc(O)cc2)nc2ccccc21	·	·	92	66	56	·	81	82
CCc1ccc(NC(=O)CCCN2C(=O)C3CC=CCC3C2=O)cc1 (stereo unspecified)	·	·	–	–	–	·	·	·
NCCCC[C@@H](C(=O)N1CCNCC1)n1cc([C@@H](N)CO)nn1	–	–	–	–	–	–	·	·
COc1ccc(C2CC(c3ccc(OC)cc3OC(C)=O)=NN2C(=O)c2ccccc2)cc1 (stereo unspecified)	·	·	–	92.5	–	·	36.0	48.6
CN(CCC#N)C(=O)COC(=O)c1ccc(Cl)c(S(=O)(=O)N(C)c2ccccc2)c1	–	–	–	–	–	–	·	·
O=C(Cc1cccs1)N=Nc1c(O)[nH]c2ccc(Br)cc12	–	–	–	–	–	·	·	·
COc1ccc(-c2nnc3n2CCCCC3)cc1OC	·	·	–	–	–	·	·	·
CC(/C=C1\SC(=S)N(NC(=O)c2ccc(C)cc2)C1=O)=C\c1ccccc1	–	–	–	–	–	–	·	·
O=C(O)c1cc(S(=O)(=O)Nc2ccc(N3CCCCC3)cc2)ccc1Cl	–	–	–	–	–	–	·	·
